Bioassay records deposited in PubChem BioAssay by National Center for Advancing Translational Sciences (NCATS).
Compounds with a hit are over-represented: about 12% of the library has one in this group of screens.
L3MBTL1 block: L3MBTL1 (human) inhibition; Q9Y468; AlphaScreen L3MBTL1–H3K9me1 peptide binding; Potency, µM (series often up to 57.1 µM), for the others: top-dose activity, negative = inhibition, hits mostly inhibitors; actives 0.66% (n = 230,000); AID 485360; note: % is set by controls: 0 for no effect and ±100 for the full control effect; nearly all actives have a fitted effect of over 60% in size
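AlphaScreen proximity signal between nickel-chelate acceptor and streptavidin donor beads (final 10 ug/mL) reports binding of 50 nM L3MBTL1 to 75 nM biotin-H3 K9me1 peptide; complex incubated with compounds 30 min at room temperature; cefsulodin titration as control.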
JMJD2A Tudor inh: blocks the human JMJD2A Tudor domain; AID 504339; AlphaScreen JMJD2A-Tudor / H3K4me3 peptide binding; Potency, µM (series often up to 114 µM), inactives show top-dose activity change, negative = inhibition, most hits filed as inhibitors; actives 4.4% (n = 390,000); note: % is set by controls: 0 for no effect and ±100 for the full control effect; nearly all actives have a fitted effect of over 50% in size
Target sequence (O75164 whole entry, looked up, the tested form may be a part): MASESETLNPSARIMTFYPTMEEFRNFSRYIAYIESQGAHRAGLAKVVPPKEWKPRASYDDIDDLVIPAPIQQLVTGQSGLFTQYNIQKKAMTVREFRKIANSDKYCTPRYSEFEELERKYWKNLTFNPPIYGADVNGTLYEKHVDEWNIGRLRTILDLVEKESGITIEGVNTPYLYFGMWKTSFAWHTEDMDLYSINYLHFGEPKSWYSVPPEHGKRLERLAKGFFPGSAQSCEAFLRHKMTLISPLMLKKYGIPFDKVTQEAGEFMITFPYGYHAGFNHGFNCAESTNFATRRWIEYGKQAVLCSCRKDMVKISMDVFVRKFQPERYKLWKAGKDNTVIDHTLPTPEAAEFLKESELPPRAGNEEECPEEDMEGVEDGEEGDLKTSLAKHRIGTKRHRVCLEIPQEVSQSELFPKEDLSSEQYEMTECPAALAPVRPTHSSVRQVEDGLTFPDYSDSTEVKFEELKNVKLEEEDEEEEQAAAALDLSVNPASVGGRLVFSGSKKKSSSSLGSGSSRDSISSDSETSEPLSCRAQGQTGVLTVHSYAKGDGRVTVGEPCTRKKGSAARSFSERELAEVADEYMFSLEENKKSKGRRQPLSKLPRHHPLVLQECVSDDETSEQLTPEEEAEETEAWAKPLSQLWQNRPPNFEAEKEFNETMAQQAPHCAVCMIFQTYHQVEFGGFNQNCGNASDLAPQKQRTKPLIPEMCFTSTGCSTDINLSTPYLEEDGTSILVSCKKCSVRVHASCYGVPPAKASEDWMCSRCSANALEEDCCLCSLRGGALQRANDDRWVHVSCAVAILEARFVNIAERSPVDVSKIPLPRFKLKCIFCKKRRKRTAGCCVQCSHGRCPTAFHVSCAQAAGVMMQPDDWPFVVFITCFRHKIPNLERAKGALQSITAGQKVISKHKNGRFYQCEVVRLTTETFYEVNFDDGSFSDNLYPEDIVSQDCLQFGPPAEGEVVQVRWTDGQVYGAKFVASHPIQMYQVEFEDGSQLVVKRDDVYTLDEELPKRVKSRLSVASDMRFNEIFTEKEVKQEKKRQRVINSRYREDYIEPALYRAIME
HP1b chromo inh: blocks HP1-beta chromodomain binding to methylated histone tails | P83916 | AlphaScreen HP1-beta / biotin-H3K9me3 peptide binding | Potency, µM (doses to about 114 µM), for inactives: at the highest dose activity change, negative = inhibition, most hits filed as inhibitors | actives 0.56% (n = 390,000); note: nearly all actives have a fitted effect of over 70% in size
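HP1-beta protein (50 nM final) preincubated 30 min at room temperature with biotinylated H3(1-18)K9me3 peptide (50 nM) in PBS pH 7.4, 0.01% Tween-20, then compound added for 30 min. AlphaScreen streptavidin donor/nickel chelate acceptor beads (10 ug/mL final), 30 min dark, luminescence read.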
G9a inh: G9a (human) methyltransferase inhibition; Potency, µM (highest dose often 102 µM), inactives show top-dose activity, negative = inhibition, actives largely listed as inhibitors; actives 8.8% (n = 350,000); Q96KQ7; G9a H3K9 monomethylation, AlphaScreen, 2 h; note: % is set by controls: 0 for no effect and ±100 for the full control effect; nearly all actives have a fitted effect of over 75% in size
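Enzyme 20 nM + cpd, 15 min RT; add b-H3K9 pep 500 nM / SAM 20 uM; 2 h RT; anti-H3K9me1 Ab 0.5 ug/mL + SA donor / anti-rabbit acceptor beads 20 ug/mL each, 10 min; AlphaScreen read.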
BAZ2B inh: blocks human BAZ2B. AID 504333. Potency, µM (doses to about 114 µM), for the others: at the highest dose activity change, negative = inhibition, most hits filed as inhibitors. actives 4.4% (n = 360,000). AlphaScreen BAZ2B-H3K14Ac peptide displacement. Q9UIF8; note: % is set by controls: 0 for no effect and ±100 for the full control effect; nearly all actives have a fitted effect of over 60% in size
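Multi-concentration screen (max 110 uM) measuring displacement of acetylated histone H3 peptide from BAZ2B by AlphaScreen, using 50 nM protein, 50 nM peptide and 10 ug/mL streptavidin donor plus Ni-chelate acceptor beads.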
Sfp PPTase inh: inhibitors of Bacillus subtilis Sfp phosphopantetheinyl transferase; Q9F4F7; Biochemical Sfp PPTase activity, qHTS; Potency, µM, for the others: largest response in the series, negative = inhibition, hits mostly inhibitors; actives 3.5% (n = 310,000); AID 1490;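 note: the enzyme is Sfp with the accession as filed and its product quenches rhodamine fluorescence; 0% = enzyme reaction without inhibitor and -100% = no enzyme wells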
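Step 1, compound plus 15 nM Sfp-PPTase, 15 min, room temperature. Step 2, add rhodamine-CoA (5 uM) and BHQ-2-YbbR (12.5 uM). Step 3, read 525/598 nm fluorescence at 0 and 30 min.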
* = called active by the depositor; ? = inconclusive; . = no result shown; [ ] = dose if it differs, or a comment. Calls come from the whole dose curve; as a rule, active = well fitted curve in the direction sought with a large enough effect; inconclusive = small, poorly fitted or top-dose-only effect, or another doubt; inactive = no such curve, though single readings can be large; an effect the other way counts as inactive or inconclusive. Potency is the fitted concentration of half-maximal effect.

SMILES	L3MBTL1 block	JMJD2A Tudor inh	HP1b chromo inh	G9a inh	BAZ2B inh	Sfp PPTase inh
CCN(c1ccccc1)S(=O)(=O)c1ccc(Cl)c(NC(=O)CNCc2ccccc2OC)c1	-9.8%	3.16µM*	?	.	.	.
CCN(CC)S(=O)(=O)c1ccc(N2CCOCC2)c(NC(=O)c2ccco2)c1	0.2%	-11.0%	8.9%[57 µM]	.	.	.
Cc1ccc(CNc2ccc3c(c2)ncn3C(C)(C)C)cc1	.	-20.6%[11.4 µM]	-11.4%	7.08µM*	35.5µM*	-10.1%
Nc1ccc2nn(-c3cc([N+](=O)[O-])ccc3O)nc2c1	-11.2%	-11.6%	26.1%	39.8µM*	-8.8%	-5.8%
CC(=O)Nc1ccc(SCC(=O)c2cc(C)n(-c3ccccc3F)c2C)cc1	-4.5%	?	-29.9%	?	44.7µM*	?
O=C(NCC1CCCO1)C(=O)N/N=C/c1cc(Cl)ccc1O (stereo not given)	?	39.8µM*	31.0%	-1.9%	?	26.4%
CCN(CC)CCN(C(=O)c1ccc(C(=O)c2ccccc2)cc1)c1nc2cc3c(cc2s1)OCO3	.	?	3.4%	39.8µM*	?	-9.6%
Nc1ncnc2c1c(I)cn2C1OC(CO)C(O)C1O (stereo not given)	.	.	.	-20.6%[59 µM]	.	-5.3%
O=C(O)c1ccc(COc2ccccc2/C=C2\NC(=O)N(Cc3ccc(F)cc3)C2=O)cc1	-1.2%	-24.4%	9.2%	?	1.5%	-26.7%
CC(=O)NCCCC(=O)NN1C(=S)N(Cc2ccccc2)C(=O)C1CC(=O)Nc1cccc(C)c1 (stereo not given)	.	-20.1%	21.4%	-28.7%	-5.0%	3.8%
Cc1csc(SCc2ccc(C(=O)O)cc2)n1	.	5.3%	24.4%	44.7µM*	-33.7%	7.4%
Nc1nonc1-n1nnc(C(=O)N/N=C/c2ccccn2)c1-c1ccccc1	.	?	46.3%	22.8%	?	-8.7%
Cc1cc(C(=O)O)ccc1-c1ccc(/C=C2\SC(=O)N(CC(=O)Nc3ccc4c(c3)OCO4)C2=O)o1	.	.	.	-1.5%[0.501 µM]	17.8µM*	50.1µM*
O=C1N=C(N2CCCC2)S/C1=C\c1ccccc1	4.4%	56.2µM*	-16.4%	-8.5%[59 µM]	12.6%	20.5%
Cc1ccc(CN(Cc2cc3cc(C)ccc3[nH]c2=O)Cc2nnnn2Cc2ccccc2)cc1	.	-12.3%[57.1 µM]	2.6%[57 µM]	.	.	.
Cc1csc(=O)n1CCC(=O)OCC(=O)Nc1ncc(Cl)cc1Cl	-12.2%	-19.3%	-20.4%	44.7µM*	?	.
CCc1nc(N2CCCCC2)c2oc3ccccc3c2n1	.	37.2%	103.7%	8.3%[59 µM]	6.8%	-22.4%
COc1ccc(-c2noc(-c3cccc(OC)c3OC)n2)cc1	.	114.8%	132.6%	26.6%[59 µM]	76.9%	.
CCNc1ncc2nc(-c3ccc(F)cc3)c(=O)n(C[C@H]3CCCO3)c2n1	.	.	.	9.8%[0.501 µM]	.	28.3%
Cc1ccccc1N(CC(=O)N1CCN(c2ccccc2)CC1)S(C)(=O)=O	.	-17.9%	22.6%	50.1µM*	-3.7%	-5.3%
CCOc1ccc(C(=O)NCc2ccc3c(c2)OCO3)cc1	9.6%	-9.0%	54.8%	11.3%	-0.3%	1.1%
COc1cccc(N2CC(C(=O)Nc3nnc(SCC(=O)NC4CCCC4)s3)CC2=O)c1 (stereo not given)	.	-7.3%	36.8%	31.6µM*	-25.0%	?
CO[C@@]12C[C@@H](COC(=O)c3cncc(Br)c3)CN(C)[C@H]1Cc1cn(C)c3cccc2c13	.	.	.	11.5%[21.5 µM]	.	-2.1%
CC(=O)NCCc1c(Cc2ccccc2)[nH]c2ccccc12	.	.	.	19.0%[59 µM]	.	9.3%
CCCNc1ncccc1C(N)=O	6.9%	-1.9%	10.8%	-7.7%	6.9%	15.2%
SMILES	L3MBTL1 block	JMJD2A Tudor inh	HP1b chromo inh	G9a inh	BAZ2B inh	Sfp PPTase inh
O=C(Nc1ccc(Cl)cc1F)c1cnc2sc(N3CCOCC3)nn2c1=O	.	8.7%	46.0%	8.1%[59 µM]	5.8%	.
CCOc1ccc(OCCCCN2CCCC2)cc1	.	44.7µM*	-15.6%	?	?	?
COc1ccccc1C(=O)Nc1c(C(=O)N(C)c2ccccc2)sc2nc(C)cc(C)c12	.	2.2%	30.4%	0.6%[59 µM]	-17.6%	.
COc1ccc(-n2c(=S)[nH]c3cc(C(=O)NCc4cccnc4)ccc3c2=O)c(OC)c1	.	-23.6%	0.0%	?	-33.7%	19.9%
COc1ccc(-c2csc(NC(=O)CS(=O)(=O)c3ccc(F)cc3)n2)cc1OC	-6.1%	-34.9%	5.3%	?	-12.8%	.
CCOC(=O)C1CCN(c2nc(N)c3c(N)nc(SCC(=O)O)cc3c2C#N)CC1	25.1µM*	-14.7%[11.4 µM]	17.8µM*	8.91µM*	39.8µM*	6.31µM*
COC(=O)c1ccccc1NC(=O)c1cc(CN2CCCC2)on1	.	-28.0%	50.9%	-1.2%[59 µM]	-27.8%	.
C=CCn1c(CNC(=O)c2ccco2)nnc1SCC(=O)c1ccccc1	-10.4%[2.29 µM]	3.6%	31.9%	?	11.2%	44.7µM*
COc1ccc(/C=C2/C(=O)N(c3c(F)c(F)c(F)c(F)c3F)N=C2C)cc1	33.5%[2.29 µM]	-21.4%	-11.4%	26.8%[0.501 µM]	-4.1%	-26.8%
CCOc1cc(N2CCOCC2)c(OCC)cc1NC(=O)CSc1ncccc1C(=O)O	-17.5%	-3.4%	14.1%	.	.	.
CCOC(=O)CCNCC1COc2ccccc2O1 (stereo not given)	-0.3%	-4.1%[11.4 µM]	35.5%	-17.0%[59 µM]	6.6%	-11.0%
O=[N+]([O-])c1cc(Cl)ccc1N1CCN(c2ccccc2O)CC1	.	39.8µM*	?	?	14.1µM*	1.9%
CCN(CC)S(=O)(=O)c1ccc(N2CCOCC2)c(NC(=S)NC(=O)c2ccco2)c1	-7.6%	?	?	28.2µM*	-31.5%	20µM*
COc1ccc(NC2=NCC(=O)N2Cc2cccs2)cc1	-5.4%	-15.4%	33.6%	-17.7%	-4.7%	20.5%
CN(C)/C=C1\SC(=S)N(c2ccc(Br)cc2)C1=O	.	?	-10.6%	44.7µM*	39.8µM*	-10.1%
